What all share (parameters): scale not given: direction of the effect not stated beside the values
In assay [1] the target is Protein translocase subunit SecA (Escherichia coli (strain K12)) (UniProt P10408). The assay is described as follows: Assay to Identify E. coli SecA ATPase Inhibitors. In kind it is functional. The settings on record: 30 µM.
Assay [2] concerns the target T1, Ubiquitin-activating enzyme e1, putative (Leishmania donovani (strain BPK282A1)) (UniProt E9BSI1).
T1 sequence (whole entry): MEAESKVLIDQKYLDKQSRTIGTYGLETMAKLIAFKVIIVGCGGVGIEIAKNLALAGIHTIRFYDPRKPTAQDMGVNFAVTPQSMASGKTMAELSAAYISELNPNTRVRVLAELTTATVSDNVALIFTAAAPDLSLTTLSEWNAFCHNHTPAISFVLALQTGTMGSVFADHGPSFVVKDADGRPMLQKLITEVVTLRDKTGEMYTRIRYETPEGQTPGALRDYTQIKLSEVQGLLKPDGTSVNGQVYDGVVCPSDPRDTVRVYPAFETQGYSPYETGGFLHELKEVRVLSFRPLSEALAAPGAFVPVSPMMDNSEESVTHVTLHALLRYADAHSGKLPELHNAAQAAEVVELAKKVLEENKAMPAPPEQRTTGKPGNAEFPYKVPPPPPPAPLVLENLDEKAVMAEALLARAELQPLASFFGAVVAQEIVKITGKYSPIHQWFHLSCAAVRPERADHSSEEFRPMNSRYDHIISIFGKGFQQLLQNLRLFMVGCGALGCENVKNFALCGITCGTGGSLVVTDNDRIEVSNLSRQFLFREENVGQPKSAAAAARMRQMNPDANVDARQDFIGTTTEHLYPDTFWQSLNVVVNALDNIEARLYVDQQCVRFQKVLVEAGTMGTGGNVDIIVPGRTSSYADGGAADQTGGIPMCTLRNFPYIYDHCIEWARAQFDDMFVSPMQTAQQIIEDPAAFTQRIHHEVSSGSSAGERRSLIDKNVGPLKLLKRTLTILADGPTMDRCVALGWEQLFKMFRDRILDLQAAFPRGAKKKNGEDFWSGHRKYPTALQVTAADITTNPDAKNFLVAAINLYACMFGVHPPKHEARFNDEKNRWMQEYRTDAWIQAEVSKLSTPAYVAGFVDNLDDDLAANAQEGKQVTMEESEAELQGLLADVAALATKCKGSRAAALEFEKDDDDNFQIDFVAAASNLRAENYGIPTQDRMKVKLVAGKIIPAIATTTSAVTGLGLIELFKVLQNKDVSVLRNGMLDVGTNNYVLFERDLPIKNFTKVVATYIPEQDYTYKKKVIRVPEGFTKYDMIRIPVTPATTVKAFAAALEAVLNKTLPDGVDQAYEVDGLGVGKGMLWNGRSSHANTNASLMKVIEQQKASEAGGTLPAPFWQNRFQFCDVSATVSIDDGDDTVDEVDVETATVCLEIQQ
The assay is described as follows: Leishmania donovani Ubiquitin Activating Enzyme (LdE1). The settings on record: 30 µM. It is filed as functional.

The target in assay [3] is AMP-activated protein kinase, AMPK (Homo sapiens) (UniProt P54646+O43741+P54619+Q9UGJ0+Q9Y478+Q13131+Q9UGI9). The assay is described as follows: AMP-dependent Kinase enzyme assay. An in vitro enzyme assay that detects ADP turnover that is directly proportional to AMPK activity. This uses naive AMPK that is activated during the assay with MK-8722. In kind it is functional. The settings on record: 30 µM.

Assay [4] has as its target Sialic acid-binding Ig-like lectin 9 (Homo sapiens) (UniProt Q9Y336). The experiment in a line: Hs-Siglec9 ALPHAscreen SOP 20170721. Particulars: 10 µM. (In general: Alpha assays give light when donor and acceptor beads are brought close together.)
Assay [5] deals with Trypanosoma cruzi. The experiment in a line: Trypanosoma cruzi phosphomannomutase and mannose-1-phosphate guanylyltransferase assay. It is filed as functional. Particulars: 10 µM.
The target in assay [6] is T2, Arginase-2, mitochondrial (Homo sapiens) (UniProt P78540).
T2 sequence (whole entry): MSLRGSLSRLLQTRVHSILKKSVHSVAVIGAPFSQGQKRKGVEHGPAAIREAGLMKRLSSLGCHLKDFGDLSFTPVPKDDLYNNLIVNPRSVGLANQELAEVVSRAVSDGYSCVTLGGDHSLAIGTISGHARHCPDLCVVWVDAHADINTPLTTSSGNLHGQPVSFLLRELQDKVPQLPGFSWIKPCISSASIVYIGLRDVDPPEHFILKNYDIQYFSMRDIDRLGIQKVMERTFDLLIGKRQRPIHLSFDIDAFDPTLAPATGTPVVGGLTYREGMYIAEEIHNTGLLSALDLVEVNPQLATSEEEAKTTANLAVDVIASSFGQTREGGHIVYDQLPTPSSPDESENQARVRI
The assay is described as follows: in vitro enzyme assay to detect the production of urea directly proportional to the activity of Arginase II. Further: in the data most compounds retested in dose-response had high values. In kind it is functional. The settings on record: 33.3 µM.

For assay [7], the target named is T3, Proteasome subunit beta (Trypanosoma cruzi) (UniProt O96673).
T3 sequence (whole entry): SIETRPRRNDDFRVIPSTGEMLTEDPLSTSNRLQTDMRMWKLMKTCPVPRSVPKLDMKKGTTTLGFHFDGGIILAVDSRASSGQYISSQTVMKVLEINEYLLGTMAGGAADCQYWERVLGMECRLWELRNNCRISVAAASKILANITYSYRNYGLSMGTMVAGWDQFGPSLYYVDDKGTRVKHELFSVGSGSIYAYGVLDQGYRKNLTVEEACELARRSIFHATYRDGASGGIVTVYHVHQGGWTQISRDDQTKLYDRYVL
The experiment in a line: Trypanosoma cruzi proteasome chymotrypsin-like activity (TcProtChymo) assay. Further: in the data most compounds retested in dose-response had high values. Particulars: 9.37 µM. In kind it is functional.

The species named for assay [8] is Homo sapiens. The assay is described as follows: To identify inhibition of the IFN signalling (Jak-Stat) pathway via expression of an eGFP reporter gene under the control of an IFN-stimulated response element (ISRE) containing MxA promoter. It is filed as functional. The settings on record: 30 µM.
Assay [9] deals with T4, Tyrosyl-tRNA synthetase, putative (Trypanosoma cruzi (strain CL Brener)) (UniProt Q4DSP6).
T4 sequence (whole entry): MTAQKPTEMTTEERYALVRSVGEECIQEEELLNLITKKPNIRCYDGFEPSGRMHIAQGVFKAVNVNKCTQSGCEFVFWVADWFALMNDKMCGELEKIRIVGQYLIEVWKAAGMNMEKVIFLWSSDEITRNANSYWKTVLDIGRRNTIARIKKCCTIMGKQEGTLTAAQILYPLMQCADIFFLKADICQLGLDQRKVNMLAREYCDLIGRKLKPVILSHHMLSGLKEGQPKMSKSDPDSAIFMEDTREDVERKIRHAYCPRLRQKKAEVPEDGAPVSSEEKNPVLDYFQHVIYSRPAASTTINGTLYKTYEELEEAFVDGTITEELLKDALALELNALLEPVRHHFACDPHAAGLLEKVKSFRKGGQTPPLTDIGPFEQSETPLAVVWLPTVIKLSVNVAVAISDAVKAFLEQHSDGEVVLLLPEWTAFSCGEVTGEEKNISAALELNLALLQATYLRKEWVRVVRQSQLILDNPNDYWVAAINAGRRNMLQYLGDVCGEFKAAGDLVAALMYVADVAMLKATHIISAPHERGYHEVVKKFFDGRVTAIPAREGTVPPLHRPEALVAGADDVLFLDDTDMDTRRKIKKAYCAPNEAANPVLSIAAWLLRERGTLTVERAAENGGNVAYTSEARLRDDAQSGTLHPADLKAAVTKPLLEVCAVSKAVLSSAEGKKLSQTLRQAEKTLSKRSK
The experiment in a line: Trypanosoma cruzi tyrosyl tRNA synthetase (TcYRS) _High Tyrosine SOP. Further: in the data most compounds retested in dose-response had high values. It is filed as functional. The settings on record: 30 µM.

For assay [10], the target named is T4, Tyrosyl-tRNA synthetase, putative (Trypanosoma cruzi (strain CL Brener)). The assay is described as follows: Trypanosoma cruzi tyrosyl tRNA synthetase (TcYRS) SOP. It is filed as functional. Particulars: 30 µM.
Assay [11] concerns the target Chromo domain-containing protein 1 (Saccharomyces cerevisiae (strain ATCC 204508 / S288c) (Baker's yeast)) (UniProt P32657). The experiment in a line: ScCHD-1 Enzyme Inhibition Assay. Further: in the data most compounds retested in dose-response had high values. In kind it is functional. The settings on record: 30 µM.

For some of these results: Measured potencies and affinities stand elsewhere.

Sequence of Sialic acid-binding Ig-like lectin 9 (Homo sapiens) (Q9Y336 whole entry): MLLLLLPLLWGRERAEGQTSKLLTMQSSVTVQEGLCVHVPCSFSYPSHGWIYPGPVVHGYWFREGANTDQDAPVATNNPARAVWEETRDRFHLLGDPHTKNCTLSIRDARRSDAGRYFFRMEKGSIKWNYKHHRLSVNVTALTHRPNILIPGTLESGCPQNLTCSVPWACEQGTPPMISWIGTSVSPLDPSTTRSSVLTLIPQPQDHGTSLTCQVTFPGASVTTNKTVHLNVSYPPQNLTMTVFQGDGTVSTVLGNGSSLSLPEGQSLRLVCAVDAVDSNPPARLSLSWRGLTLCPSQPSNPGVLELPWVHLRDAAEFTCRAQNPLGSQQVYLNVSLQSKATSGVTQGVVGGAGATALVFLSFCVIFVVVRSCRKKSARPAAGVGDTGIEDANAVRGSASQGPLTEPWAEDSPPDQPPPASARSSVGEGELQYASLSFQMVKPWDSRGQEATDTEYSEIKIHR
Sequence of Protein translocase subunit SecA (Escherichia coli (strain K12)) (P10408 whole entry): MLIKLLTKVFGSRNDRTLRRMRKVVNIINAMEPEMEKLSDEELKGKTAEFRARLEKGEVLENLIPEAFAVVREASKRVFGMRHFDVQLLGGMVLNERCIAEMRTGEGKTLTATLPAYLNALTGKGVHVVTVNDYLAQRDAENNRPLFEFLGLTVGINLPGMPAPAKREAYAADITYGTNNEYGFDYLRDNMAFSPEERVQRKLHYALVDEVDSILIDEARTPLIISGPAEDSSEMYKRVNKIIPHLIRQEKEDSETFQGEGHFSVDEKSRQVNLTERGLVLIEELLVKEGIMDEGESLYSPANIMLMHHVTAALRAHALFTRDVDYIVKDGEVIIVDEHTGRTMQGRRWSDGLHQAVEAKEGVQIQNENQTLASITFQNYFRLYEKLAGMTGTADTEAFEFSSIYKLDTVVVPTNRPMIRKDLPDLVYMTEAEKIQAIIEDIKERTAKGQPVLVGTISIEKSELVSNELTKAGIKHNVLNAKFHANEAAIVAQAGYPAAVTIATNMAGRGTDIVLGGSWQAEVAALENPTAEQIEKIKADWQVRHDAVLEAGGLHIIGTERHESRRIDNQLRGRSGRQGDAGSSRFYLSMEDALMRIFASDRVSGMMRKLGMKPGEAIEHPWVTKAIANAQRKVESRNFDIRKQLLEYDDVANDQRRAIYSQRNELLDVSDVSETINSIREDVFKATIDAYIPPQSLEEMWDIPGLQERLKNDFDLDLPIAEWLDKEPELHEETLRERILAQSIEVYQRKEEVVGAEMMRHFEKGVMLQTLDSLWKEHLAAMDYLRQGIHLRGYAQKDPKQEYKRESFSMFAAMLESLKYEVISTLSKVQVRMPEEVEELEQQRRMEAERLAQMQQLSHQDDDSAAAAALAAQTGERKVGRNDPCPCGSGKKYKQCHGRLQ
Sequence of Chromo domain-containing protein 1 (Saccharomyces cerevisiae (strain ATCC 204508 / S288c) (Baker's yeast)) (P32657 whole entry, the tested form may be a part): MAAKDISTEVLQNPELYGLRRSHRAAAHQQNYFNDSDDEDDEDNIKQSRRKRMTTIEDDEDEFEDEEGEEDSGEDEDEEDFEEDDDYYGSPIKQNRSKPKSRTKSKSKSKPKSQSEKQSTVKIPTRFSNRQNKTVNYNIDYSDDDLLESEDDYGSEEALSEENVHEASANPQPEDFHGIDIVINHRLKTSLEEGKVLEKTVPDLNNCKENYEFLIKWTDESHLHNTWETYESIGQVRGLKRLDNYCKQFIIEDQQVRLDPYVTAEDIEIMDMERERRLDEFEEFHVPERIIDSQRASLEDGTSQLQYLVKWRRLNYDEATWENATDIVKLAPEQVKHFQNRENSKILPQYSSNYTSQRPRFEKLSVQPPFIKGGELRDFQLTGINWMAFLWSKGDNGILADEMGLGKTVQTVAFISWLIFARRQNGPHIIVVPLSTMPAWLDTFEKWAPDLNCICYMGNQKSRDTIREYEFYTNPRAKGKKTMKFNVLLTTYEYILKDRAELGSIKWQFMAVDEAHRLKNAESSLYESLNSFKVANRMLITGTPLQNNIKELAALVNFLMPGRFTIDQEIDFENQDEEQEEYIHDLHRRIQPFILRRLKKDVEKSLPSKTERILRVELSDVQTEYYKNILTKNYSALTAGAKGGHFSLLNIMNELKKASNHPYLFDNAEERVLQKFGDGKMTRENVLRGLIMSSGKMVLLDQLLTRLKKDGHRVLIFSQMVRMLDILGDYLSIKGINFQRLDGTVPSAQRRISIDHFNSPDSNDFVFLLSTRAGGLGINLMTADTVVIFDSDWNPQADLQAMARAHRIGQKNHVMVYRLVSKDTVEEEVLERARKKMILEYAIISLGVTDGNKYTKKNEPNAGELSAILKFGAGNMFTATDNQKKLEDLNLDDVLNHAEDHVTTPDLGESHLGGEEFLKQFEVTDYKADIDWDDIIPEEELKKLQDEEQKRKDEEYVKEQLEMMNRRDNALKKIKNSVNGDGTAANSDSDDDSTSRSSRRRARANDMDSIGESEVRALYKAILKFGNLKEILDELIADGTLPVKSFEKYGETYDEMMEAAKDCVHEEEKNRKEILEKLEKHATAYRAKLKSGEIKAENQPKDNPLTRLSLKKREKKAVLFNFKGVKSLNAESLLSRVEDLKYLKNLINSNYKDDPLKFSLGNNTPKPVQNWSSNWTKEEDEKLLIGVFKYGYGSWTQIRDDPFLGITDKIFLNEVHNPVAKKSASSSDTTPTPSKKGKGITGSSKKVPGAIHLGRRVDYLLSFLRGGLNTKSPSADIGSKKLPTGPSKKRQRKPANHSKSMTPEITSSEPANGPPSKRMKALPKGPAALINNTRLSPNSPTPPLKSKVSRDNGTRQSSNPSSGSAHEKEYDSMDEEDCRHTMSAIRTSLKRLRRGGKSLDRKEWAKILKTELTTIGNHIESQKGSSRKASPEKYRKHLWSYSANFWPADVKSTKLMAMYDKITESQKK

In the case of `CN(C)CC1CSCCCN1C(=O)Nc1ccc(C(C)(C)C)cc1` (stereo unspecified), the Percent Effect in assay [1] is -1.39%; in assay [2], 5.2%; in assay [3], 3.67%; in assay [4], 12.9%; in assay [5], -9.96%; in assay [6], -5.81%. In addition, the Percent Effect is 1.57% in [7]; 13.1% in assay [8]; 4.23% in assay [9]; 8.97% in assay [10]; -4.09% in assay [11].
With `Cc1nccc(C(=O)N2CCCN(Cc3cnn(C(C)C)c3)CC2)n1`, the Percent Effect is -7.35% in assay [1]; -8.11% in assay [2]; 0.58% in [3]; 14.6% in assay [4]; -2.93% in assay [5]; -0.833% in assay [6]. Further, the Percent Effect in assay [7] came out at 7.35%; in assay [8] it was 1.24%; in [9], 5.94%; in assay [10], 11%; in assay [11], 6.2%.
For `c1ccc(CN2CCCC(c3nccnc3-n3ccnc3)C2)cc1` (stereo unspecified), the Percent Effect in assay [1] is -1.15%; in assay [2], 10.7%; in assay [3], 4.45%; in [4] it was -1.75%; in [5] it was 0.591%; in assay [6] it was -0.233%. Further, the Percent Effect in assay [7] is 14.5%; in assay [8], 7.14%; in assay [9], 5.32%; in assay [10] it was 6.41%; in [11], -0.742%.
In the case of `Cc1cnn(C2CN(CC(=O)NCCc3ccccc3)C2)c1`, the Percent Effect was -3.73% in assay [1]; -10.5% in assay [2]; 3.48% in assay [3]; 3.23% in assay [4]; 1.21% in [5]; -2.16% in [6]. For the same compound, the Percent Effect in [7] was -0.254%; in assay [8] it was 8.21%; in [9], 5.42%; in [10] it was 13.6%; in [11], 4.88%.
On to `Cc1ccc(CN(Cc2c[nH]cn2)C2CC(C)(C)NC(C)(C)C2)o1`, for which the Percent Effect in assay [1] was -2.16%; in [2], 4.05%; in assay [3] it was 13.8%; in [4], 0.615%; in assay [5] it was -9.49%; in assay [6] it was -1.62%. For the same compound, the Percent Effect in [7] was 10.4%; in [8], 12.1%; in assay [9], 4.3%; in [10] it was 3.9%; in assay [11], -10.2%.
For the compound `COCCN1CCC(NCc2ccc(C#N)cc2)C1` (stereo unspecified), the Percent Effect in assay [1] is -8.38%; in assay [2], 0%; in assay [3], -5.29%; in assay [4], 8.39%; in assay [5], 9.55%; in assay [6], 4.98%. Besides, the Percent Effect is 1.86% in [7]; 2.29% in [8]; 8.74% in [9]; 21.9% in assay [10]; -10.6% in assay [11].
For the compound `CS(=O)(=O)NCc1nnc2n1CCN(CC1CC1)C2`, the Percent Effect in assay [1] was -5.86%; in [2], 8.11%; in assay [3], 5.91%; in assay [4] it was -4.89%; in assay [5] it was -0.293%; in [6] it was -2.23%. Further, the Percent Effect in [7] is 18.6%; in [8], -21.1%; in assay [9] it was 5.41%; in [10], 12.8%; in assay [11] it was -2.16%.
Consider `COc1ccc(CN(C)Cc2nc3c(cnn3C)c(=O)[nH]2)cc1OC`, for which the Percent Effect was -1.17% in assay [1]; 13.9% in [2]; 4.17% in assay [3]; 3.18% in [4]; -3.18% in assay [5]; 2.8% in assay [6]. Besides, the Percent Effect in assay [7] was 16.5%; in [8], 11.6%; in assay [9], 7.29%; in assay [10] it was 7.59%; in [11], -3.45%.
`Cc1cnn(CC(C)NCc2csc(-c3ccsc3)n2)c1` (stereo unspecified): the Percent Effect is -3.78% in assay [1]; -3.8% in assay [2]; -1.07% in assay [3]; 0.382% in assay [4]; 0.923% in [5]; -1.94% in [6]. Besides, the Percent Effect in [7] was 28.1%; in assay [8], 12.5%; in assay [9], 6.25%; in [10], 12.7%; in assay [11] it was -20.9%.
Turning to `O=C(COCc1nc(-c2ccncc2)no1)N1CCCC1`, the Percent Effect is -2.71% in [1]; 10.4% in assay [2]; 5.42% in assay [3]; 6.86% in [4]; 4.42% in [5]; -110% in [6]. Moreover, the Percent Effect in assay [7] is 7.32%; in [8], -13.8%; in [9] it was 5.38%; in assay [10], 13.6%; in assay [11], -4.16%.
As to `Cc1noc([C@H]2C[C@@H]3CCN(C(=O)N(C)C)C[C@H]3O2)n1`, the Percent Effect is -0.638% in [1]; -2.7% in assay [2]; 6.92% in [3]; 9.3% in assay [4]; -2.25% in assay [5]; 0.319% in [6]. Further, the Percent Effect was 15.5% in [7]; -7.89% in assay [8]; -1.08% in assay [9]; 2.56% in assay [10]; 0.431% in assay [11].

Source of the values: ChEMBL document CHEMBL3988442, “University of Dundee, Small-Polar-MMV Screening Library” (2021).
